Values joined by “and” are separate entries in the source; they are usually repeats but may differ in a detail not shown here. Equal values may be shown once. Values without a mark were called inactive. Results filed as inconclusive are left out. Where a call stands in place of a potency, no number is given. Active and inactive are the calls of the source. Unless noted, the call rests on the fitted dose curve; in most records, active means well fitted curve in the direction sought with a large enough effect; inconclusive means small, poorly fitted or top-dose-only effect, or another doubt; inactive means no such curve, though single readings can be large; an effect the other way counts as inactive or inconclusive.
Legend:
[1] = Cell Viability - MRC5 (AID 434; calls by dose curve;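 further: potency means the concentration at half of the fitted maximal effect; cells exposed to compound for 40 hours at 37 °C; potency reflects cytotoxicity seen as loss of intracellular ATP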); conditions: MRC5 lung fibroblast viability, qHTS
Procedure, shortened: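 qHTS cytotoxicity in human lung fibroblast MRC5 cells; 40 hr treatment, 37 °C; cellular ATP by luciferase luminescence; DMSO = 0%, 100 uM tamoxifen = 100% inhibition; Hill-fit AC50.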

[2] = Cellular Toxicity (caspase-3) HepG2 (AID 654); conditions: HepG2 caspase-3 activation, luminescence; series mostly up to 92.2 µM;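 further: cells exposed to compound for 16 hours before reading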
Procedure, shortened: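 qHTS, HepG2, 1500 cells/well, complete medium; cpd 16 h 37 °C; Caspase-Glo 3/7, 20 min RT; lum. Norm: DMSO vs 100 uM tamoxifen; AC50 Hill fit.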

[3] = Cellular Toxicity (caspase-3) HUV-EC-C (AID 656); conditions: HUV-EC-C cells, caspase-3 activation (apoptosis); series mostly up to 92.2 µM
Procedure, shortened: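 Read-out: luminescence proportional to caspase 3/7 activity, measured 20 min after adding Caspase-Glo 3/7 reagent. Cells (HUV-EC-C) had received compound for 16 hr at 37°C. Increases relative to DMSO and 100 uM tamoxifen gave concentration-response AC50 values.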

[4] = Cellular Toxicity (caspase-3) SHSY5Y (AID 657); conditions: SH-SY5Y caspase-3 activation; series mostly up to 91.7 µM
Procedure, shortened: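 Cells plated and incubated 5 h at 37 °C, dosed over a concentration range, incubated 16 h, then given Caspase-Glo 3/7 reagent for 1 h at room temperature before luminescence reading. Staurosporine (10 uM) defined full stimulation.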

[5] = Cellular Toxicity (caspase-3) BJ (AID 658); conditions: BJ fibroblasts, luminescence; Potency: caspase-3 activation; series mostly up to 91.7 µM
Procedure, shortened: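 Readout: Caspase-Glo 3/7 luminescence increase in BJ cells after 16 hr treatment at 37 °C. Staurosporine and tamoxifen served as positive controls; AC50 values came from Hill modelling of data normalized to DMSO and 10 uM staurosporine.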

[6] = Cellular Toxicity (caspase-3) MRC-5 (AID 659); conditions: MRC-5 cells, luminescence, normalized: DMSO 0%, 10 µM staurosporine 100%; series mostly up to 91.7 µM
Procedure, shortened: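 Concentration-dependent caspase 3/7 activation is measured in human normal lung fibroblasts (MRC-5) following 16-hour treatment. AC50 values come from standard Hill-equation modeling of luminescence normalized to DMSO and 10 uM staurosporine.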

[7] = Cellular Toxicity (caspase-3) Mesangial (AID 660); conditions: mesangial cells, normalized: DMSO 0%, 100 µM tamoxifen 100%; series mostly up to 91.7 µM;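 further: cells exposed to compound for 16 h before the caspase read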
Procedure, shortened: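 Concentration-response qHTS: compound-induced rise in caspase 3/7 luminescence in human mesangial cells after 16 h, normalized to DMSO and 100 uM tamoxifen controls.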

[8] = Cellular Toxicity (caspase-3) SK-N-SH (AID 661); conditions: SK-N-SH caspase-3 activation, qHTS, DMSO as zero, staurosporine as full; series mostly up to 91.7 µM
Procedure, shortened: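 Caspase 3/7 activation is measured as a luminescence increase from aminoluciferin released by substrate cleavage in SK-N-SH cells after 16 hr compound treatment; values are AC50 from concentration-response curves.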

[9] = Cellular Toxicity (caspase-3) H-4-II-E (AID 663); conditions: H-4-II-E rat hepatoma; Potency: caspase-3 activation; series mostly up to 92.2 µM;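 further: cells exposed to compound for 16 hr before readout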
Procedure, shortened: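 Apoptosis induction is scored as increased luminescence from caspase 3/7 substrate cleavage in rat hepatoma H-4-II-E cells exposed to compound for 16 hr. Activity is scaled between DMSO and 100 uM tamoxifen.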

[10] = Cellular Toxicity (caspase-3) Hek293 (AID 664); conditions: HEK293 caspase-3 activation, DMSO = 0%, 100 µM tamoxifen = 100%; at 92.2 µM (top of the series);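 further: cells exposed to compound for 16 h at 37 °C before readout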
Procedure, shortened: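 Activation of caspase-3/7 is measured as increased luminescence from cleaved peptide-aminoluciferin substrate in HEK293 cells treated 16 hours at 37 °C. AC50 values come from Hill-equation fits of concentration-response data.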

[11] = Cellular Toxicity (caspase-3) N2a (AID 665); conditions: N2a cells, luminescence, normalized: DMSO 0%, 10 µM staurosporine 100%; series mostly up to 92.2 µM;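 further: compound exposure lasted 16 h at 37 °C before readout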
Procedure, shortened: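 Plated mouse neuroblastoma N2a cells received titrated compounds for 16 h in complete medium. Caspase activity was then detected with a peptide-aminoluciferin luminescent reagent.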

[12] = Cellular Toxicity (caspase-3) Renal Proximal Tubule (AID 667); conditions: renal proximal tubule cells, primary cells freshly taken from rat; Potency: caspase-3 activation; series mostly up to 91.7 µM;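 further: cells exposed to compound for 16 hours at 37 °C before detection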
Procedure, shortened: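 In qHTS format, rat primary proximal tubule cells seeded at 1000 per well are exposed to compounds for 16 hours at 37 °C. An increase in Caspase-Glo 3/7 luminescence indicates caspase activation.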

[13] = MultiTox-Fluor Cytotoxicity Assay - LYMP1-001 - Dead Cells (AID 946); conditions: LYMP1-001 lymphoblastoid cells, dead-cell protease fluorescence; series mostly up to 92.2 µM; further: potency means the concentration at half of the fitted maximal effect
Procedure, shortened: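 AC50 from Hill fit of concentration-response; data normalized to DMSO (basal) and 15 uM tetraoctylammonium bromide (100%). LYMP1-001 lymphoblastoid cells, 2500/well, 16 hr compound at 37 C; dead-cell protease fluorescence, Ex/Em 485/520.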

[14] = MultiTox-Fluor Cytotoxicity Assay - LYMP1-003 - Dead Cells (AID 961); conditions: LYMP1-003 lymphoblastoid cells, dead-cell protease fluorescence; series mostly up to 92.2 µM; further: nearly all actives have a fitted effect of over 70% in size; further: potency means the concentration at half of the fitted maximal effect
Procedure, shortened: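 Human lymphoblastoid LYMP1-003 cells (2500/well) were treated with compounds for 16 hr at 37 C in complete medium. Dead-cell protease release was read by bis-AAF-R110 fluorescence (Ex/Em 485/520). AC50 came from Hill fits, normalized to DMSO and 15 uM tetraoctylammonium bromide.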

[15] = MultiTox-Fluor Cytotoxicity Assay - LYMP1-003 - Live Cells (AID 962); conditions: LYMP1-003 lymphoblastoid cells, MultiTox-Fluor live-cell protease fluorescence; series mostly up to 92.2 µM; further: potency means the concentration at half of the fitted maximal effect
Procedure, shortened: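 Cells plated at 2500 per well and incubated 5 hr; compounds added and incubated 16 hr at 37 C; MultiTox-Fluor reagent added for 60 min at room temperature; fluorescence of liberated AFC measured at 405/510 nm.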

[16] = Cell Viability - LYMP1-003 - Assay at 24 hr (AID 963); conditions: LYMP1-003 lymphoblastoid cell viability; series mostly up to 92.2 µM
Procedure, shortened: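 Acute toxicity in LYMP1-003 lymphoblastoid cells: 24 hr compound treatment at 37 C, ATP measured with CellTiter-Glo after 30 min at room temperature. AC50 derived by fitting the Hill equation to qHTS titrations.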

[17] = Cell Viability - LYMP1-002 - Assay at 24 hr (AID 993); conditions: LYMP1-002 lymphoblastoid cells viability; series mostly up to 92.2 µM
Procedure, shortened: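 qHTS, LYMP1-002 lymphoblastoid, 24 h cpd, 37 C, CellTiter-Glo ATP luminescence; AC50 via Hill eq.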

[18] = qHTS Assay for Identification of Small Molecule Inducers of Hypoxia Response (AID 2120; active means well fitted curve in the direction sought with a large enough effect in the signal ratio, with a control signal flat, not every such curve was filed as active; the % refers to the signal ratio); conditions: hypoxia response reporter cells, beta-lactamase ratio readout; series mostly up to 104 µM
Procedure, shortened: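 Induction of beta-lactamase reporter activity was measured in CellSensor HRE-bla ME-180 cells after 17 h compound treatment at 37 degrees C, using CCF4 substrate and the 460nm/530nm emission ratio to derive AC50 values.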

[19] = biological target: Peroxisome proliferator-activated receptor alpha (Homo sapiens) (UniProt Q07869); assay: qHTS assay for small molecule agonists of the peroxisome proliferator-activated receptor alpha (PPARalpha) signaling pathway (AID 651778); conditions: PathHunter PPARalpha complementation, chemiluminescence, 6 h; max response: hits give high values
Peroxisome proliferator-activated receptor alpha (Homo sapiens), sequence (Q07869 whole entry, looked up): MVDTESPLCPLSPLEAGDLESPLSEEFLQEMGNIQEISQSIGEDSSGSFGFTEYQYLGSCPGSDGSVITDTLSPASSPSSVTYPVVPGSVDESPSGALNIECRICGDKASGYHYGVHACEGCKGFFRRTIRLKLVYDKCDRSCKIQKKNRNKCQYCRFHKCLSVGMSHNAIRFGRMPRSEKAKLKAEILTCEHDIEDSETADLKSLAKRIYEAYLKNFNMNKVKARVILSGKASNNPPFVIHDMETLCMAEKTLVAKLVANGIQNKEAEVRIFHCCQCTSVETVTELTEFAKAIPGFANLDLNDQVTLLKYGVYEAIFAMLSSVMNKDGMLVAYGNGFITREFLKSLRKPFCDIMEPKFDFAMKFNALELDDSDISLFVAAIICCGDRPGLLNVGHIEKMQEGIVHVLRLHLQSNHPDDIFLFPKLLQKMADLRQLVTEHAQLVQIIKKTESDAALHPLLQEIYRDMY
Procedure, shortened: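 Chemiluminescence from complemented enzyme reported PPARalpha activation in cells after 6 hr of compound treatment at 37 C. The detection reagent was incubated for 60 min at room temperature, and compounds were scored as agonists.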

[20] = qHTS assay for cell viability of the p53RE-bla HCT-116 cell line (AID 743292); conditions: p53RE-bla HCT-116 viability, ATP luminescence, 16 h; series mostly up to 95 µM; further: nearly all actives have a fitted effect of over 55% in size; further: potency means the concentration at half of the fitted maximal effect
Procedure, shortened: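 Intracellular ATP of p53RE-bla HCT-116 cells measured by luciferase luminescence following 16 h compound incubation at 37 C; DMSO-only wells served as vehicle controls.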

| Structure (SMILES) | Potency [1] | Potency [2] | Potency [3] | Potency [4] | Potency [5] | outcome [6] | outcome [7] | outcome [8] | Potency [9] | caspase-3 activation [10] | outcome [11] | Potency [12] | Potency [13] | Potency [14] | Potency [15] | Potency [16] | Potency [17] | Potency [18] | max response [19] | Potency [20] |
| --- | --- | --- | --- | --- | --- | --- | --- | --- | --- | --- | --- | --- | --- | --- | --- | --- | --- | --- | --- | --- |
| O=C(O)c1ccc([N+](=O)[O-])cc1 | > 92 µM | inactive | inactive | inactive | inactive | inactive | inactive | inactive | inactive | 10.3% | inactive | inactive | inactive | inactive | inactive | inactive | inactive | inactive | -2.26% and 0.632% | inactive |
| c1ccc(Nc2cccc3ccccc23)cc1 | > 92 µM | inactive | inactive | inactive | inactive | inactive | inactive | inactive | inactive | 4.83% | inactive | inactive | inactive | inactive | inactive | inactive | inactive | inactive |  | inactive |
| Nc1ccc(N)c(Cl)c1 | > 92 µM | inactive | inactive | inactive | inactive | inactive | inactive | inactive | inactive | 4.53% | inactive | inactive | inactive | inactive |  |  | inactive | inactive | 0.817% | inactive |
| S=C(NC1CCCCC1)NC1CCCCC1 | > 92 µM | inactive | inactive | inactive | inactive | inactive | inactive | inactive | inactive | 3.5% | inactive | inactive | inactive | inactive | inactive | inactive | inactive | inactive | 1.4% | inactive |
| Oc1cc2c(cc1O)[C@H]1c3ccc(O)c(O)c3OC[C@@]1(O)C2 | > 92 µM | inactive | inactive | inactive | inactive | inactive | inactive | inactive | inactive | 0.207% | inactive | inactive |  |  | 50.1 µM (active) |  |  | inactive | -1.65% |  |
| CN(C)c1ccc(C(=N)c2ccc(N(C)C)cc2)cc1 |  | inactive | inactive |  | inactive | inactive | inactive |  |  | 7.49% | inactive | inactive | 39.8 µM (active) | 50.1 µM (active) |  | inactive | inactive | inactive | -0.198% | inactive |
| Cc1c(C(=O)O)c(O)cc2c1C(=O)c1c(O)c([C@H]3O[C@H](CO)[C@@H](O)[C@H](O)[C@H]3O)c(O)c(O)c1C2=O |  | inactive | inactive | inactive | inactive | inactive | inactive | inactive | inactive | -3.17% | inactive | inactive | inactive | inactive | inactive |  |  | inactive | -8.63% | 44.7 µM (active) |
| Cc1ccc(O)c(N)c1 | > 92 µM | inactive | inactive | inactive | inactive | inactive | inactive | inactive | inactive | 1.75% | inactive | inactive | inactive | inactive | inactive | inactive | inactive | inactive | -1.19% | inactive |
| CC(=O)CC(=O)Nc1ccccc1 | > 92 µM | inactive | inactive | inactive | inactive | inactive | inactive | inactive | inactive | -0.00159% | inactive | inactive | inactive | inactive | inactive | inactive | inactive | inactive | 0.169% and 0.0126% | inactive |
| CC/C=C/C/C=C/C/C=C/CCCCCCCC(=O)OCC | > 92 µM | inactive | inactive | inactive | inactive | inactive |  | inactive | inactive | 7.96% | inactive | inactive | inactive | 50.1 µM (active) | inactive | inactive |  | inactive | 19.5% | inactive |
| Oc1cc(Cl)cc(Cl)c1Cl | > 92 µM | inactive | inactive | inactive | inactive | inactive | inactive | inactive | inactive | -0.269% | inactive | inactive | inactive | inactive | inactive | inactive | inactive | inactive | 6.36% | inactive |

Source: PubChem BioAssay (NCATS)
